Compound activity as filed in PubChem BioAssay.
BRCA1 expr act = increases BRCA1 expression. hit rate 1.1% among 380,000. Potency, µM (titrated, usually from 46.1 µM), for the others: at the highest dose activation, most hits filed as activators. MCF7-BRCA1-FFLuc reporter, luminescence, 48 h; response scale: scaled: vehicle 0%, 10 µM genistein 100%. AID 624202; also: potency is read from the fitted curve at half-maximal effect; nearly all actives have a fitted effect of over 80% in size
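Compounds are tested at multiple concentrations on MCF7 BRCA1-luciferase reporter cells seeded at 2000 per well; after 48 h, a single luminescence end-point is taken and curves fitted to the normalized data.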
IL-2 act = activates IL-2 in a cell-based reporter assay; AID 652025; IL-2 activation reporter assay, cell-based qHTS; stimulated with anti-CD3/CD4/CD28 beads; in transgenic mouse T cells; hit rate 0.065% among 360,000; activation, % (series mostly up to about 46 µM); in the data active = activation above about 50%; inconclusive = mostly about 30% to 49%; also: 0% is about no effect
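Unstimulated transgenic mouse T cells; 60-min compound exposure; bead-based TCR/CD4/CD28 stimulation; 18 h culture, 37 degrees C; dual fluorescence (EGFP, DsRed) plate cytometry.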
Mito fusion act = blocks mitochondrial division or promotes mitochondrial fusion. S. cerevisiae fusion-defective mutant growth rescue, CellTiterGlo 48 h. Potency, µM (doses to about 46.1 µM), without a hit: top-dose growth rescue (activation), most hits filed as activators. hit rate 0.23% among 320,000. AID 485298; also: potency is read from the fitted curve at half-maximal effect; % of control where 0% means no effect; nearly all actives have a fitted effect of over 45% in size
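Read-out: ATP-based luminescence (CellTiterGlo, 10 min ambient) reporting growth of fusion-defective ts yeast after 48 hours at 37C on glycerol/ethanol YPEG medium in the presence of compound.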
TCR activator = T cell receptor activation | primary human leukocytes, anti-CD3, IL-2 HTRF, 48 h | Potency, µM (highest dose often 9.22 µM), without a hit: at the highest dose activation of IL-2 secretion, usual class: activators | 330,000 tested, under 10 active | AID 504894; also: % of control where 0% means no effect
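Primary human leukocytes incubated 48 hr with anti-CD3 beads plus compound, without co-stimulation. Secreted IL-2 measured by HTRF (europium cryptate/d2 anti-IL-2 pair, 320 nm excitation, 665 nm emission).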
BCR signal inh = chronic active BCR signaling inhibition. ABC-DLBCL IkBa-CBG/CBR reporter, luminescence ratio, 4 h. Potency, µM (doses to about 46.1 µM), for the others: top-dose activity change, negative = inhibition, hits mostly inhibitors. hit rate 0.05% among 340,000. AID 493014; active = well fitted inhibition curve with a large enough effect in the signal ratio, with a control signal flat, not every such curve was filed as active; inconclusive = small, poorly fitted or top-dose-only effect, or effect the other way, or a change in a side signal; the % refers to the signal ratio;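 also: potency is read from the fitted curve at half-maximal effect; plate controls were basal doxycycline-induced cells for no effect and cells given 10 µM MG132 for full effect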
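Doxycycline induced both beetle luciferases in TMD8 lymphoma cells; IKK-driven degradation limits the IkappaBalpha-fused green signal, while red luminescence normalises for cell number and nonspecific effects. Compounds tested up to 46 uM, 4 hrs.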
PTHR1 ag = activates the human parathyroid hormone receptor PTHR1 | hit rate 0.075% among 410,000 | Potency, µM (titrated, usually from 115 µM), without a hit: at the highest dose activation, most hits filed as activators | Q03431 | HEK293 GP2 PTHR1 cells, GloSensor cAMP luminescence, 1 h | AID 743266; also: potency is read from the fitted curve at half-maximal effect; nearly all actives have a fitted effect of over 55% in size
Target sequence (Q03431 whole entry, looked up): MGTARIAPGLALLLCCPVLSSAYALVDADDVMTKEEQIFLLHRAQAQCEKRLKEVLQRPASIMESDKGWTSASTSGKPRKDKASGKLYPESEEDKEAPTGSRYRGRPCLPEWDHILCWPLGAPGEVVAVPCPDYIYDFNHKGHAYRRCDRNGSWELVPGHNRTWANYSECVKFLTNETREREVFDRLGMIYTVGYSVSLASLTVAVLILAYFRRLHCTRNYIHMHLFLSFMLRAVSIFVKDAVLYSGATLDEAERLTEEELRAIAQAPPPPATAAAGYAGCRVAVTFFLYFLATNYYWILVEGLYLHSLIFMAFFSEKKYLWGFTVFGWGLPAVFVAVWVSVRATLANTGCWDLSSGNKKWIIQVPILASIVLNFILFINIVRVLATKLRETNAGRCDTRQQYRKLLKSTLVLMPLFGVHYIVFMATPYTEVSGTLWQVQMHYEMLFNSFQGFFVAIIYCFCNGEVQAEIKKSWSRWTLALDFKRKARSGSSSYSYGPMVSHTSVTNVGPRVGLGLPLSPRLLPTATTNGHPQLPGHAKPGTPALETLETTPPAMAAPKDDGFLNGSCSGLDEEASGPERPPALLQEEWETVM
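HEK-293-derived GP2 cells expressing PTHR1 and a GloSensor cAMP reporter, 3,000/well, plated overnight, given luciferin plus IBMX (each 0.5 mM as added) for 1 h at 37 °C, then compound for 1 h at 37 °C. Luminescence was read after 15 min at room temperature.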
* marks the source's active call; other numbers are inactive results; i = inactive; u = inconclusive; x = no result given; ! = repeats disagree; [ ] = remark or other dose. The list is not random: actives were taken first. Their share in the collection is about 1.3%. Unless noted, calls follow the shape of the dose curve; as a rule, active = well fitted curve in the direction sought with a large enough effect; inconclusive = small, poorly fitted or top-dose-only effect, or another doubt; inactive = no such curve, though single readings can be large; an effect the other way counts as inactive or inconclusive.

SMILES | BRCA1 expr act | IL-2 act | Mito fusion act | TCR activator | BCR signal inh | PTHR1 ag
O=C(CCCOc1ccc(Cl)cc1)N1CCCCC1 | 12.6µM* | -1.4 | 8.4% | 14.7% | u | i
Nc1nc(SCC(=O)Nc2ccc(OCc3ccccc3)cc2)n[nH]1 | 10µM* | 0.7 | -0.1% | -5.6% | u | -37.3%
O=C(c1ccc(Cl)cc1)c1coc2ccc(O)cc12 | 3.98µM* | -0.8 | 5.6% | 1.7% | -8.9% | -16.3%[57.5 µM]
CCOC(=O)c1ccc(Nc2ncnc3nc[nH]c23)cc1 | 6.31µM* | -1.2 | -0.9% | 0.1% | -13.9% | i
CC(=O)c1sc(NC(=O)c2ccccc2F)nc1-c1ccccc1 | 2µM* | -3.2 | -0.5% | -4.3% | u | -33.2%
CCSc1nc2ccccc2n1CCOc1ccccc1 | 14.1µM* | -1.2 | 22.5% | 1.6%[46.1 µM] | 1.3% | -0.7%
Fc1ccc(C(CCNCc2cccs2)c2ccco2)cc1 (stereo not drawn) | -10.0% | -0.6 | -2.1% | -0.6% | -0.8% | i
CC12CC3CC(C)(C1)CC(Nc1nc(N4CCOCC4)nc4ccccc14)(C3)C2 | -5.3% | -0.9 | -0.9% | 2.6% | u | -15.8%
CCC1(C)Nc2ccccc2C(=O)N1O (stereo not drawn) | -53.4% | 0.7 | 0.8% | 2.5% | u | -9.1%[57.5 µM]
Nc1n[nH]c(N)c1N=Nc1ccc2c(c1)OCO2 | 10µM* | -1.9 | -2.5% | 9.7% | u | i
Cc1ccc(-c2nc3cccc(C)n3c2Nc2ccc(F)cc2)o1 | -6.8% | x | x | x | x | x
COc1cccc(-c2nc(-c3ccccn3)no2)c1OC | 4.47µM* | 0.2 | 0.9% | 2.8% | u | -12.1%[57.5 µM]
CC1CCCCN1C(=O)COC(=O)c1n[nH]c2ccccc12 (stereo not drawn) | 10µM* | 1.5 | -4.6% | 4.9% | u | i
COc1ccc(/C=C/C(=O)NC(=S)Nc2ccccn2)cc1 | 8.91µM* | 1.3 | -27.0% | -9.5% | 2.5% | i
CCCCOc1ccc(C(=O)N2CCCCCC2)cc1 | 98.7% | -0.7 | 4.6% | -16.6% | 5.7% | i
COc1ccc(C(=O)CC(=O)c2ccc(OC)cc2)cc1 | 47.6% | -1.1 | 2.4% | x | 1.6% | -3.5%
COc1cc(N=Nc2ccc3ccccc3c2)ccc1O | 5.01µM* | 0.1 | -28.0% | 2.6% | -22.6% | -2.8%
COc1ccc(C(=O)Nc2ccc(N3CCN(C)CC3)cc2)cc1 | 2.24µM* | 0.8 | 1.3% | x | 4.0% | -15.0%
CCN(CC)S(=O)(=O)c1ccc(NC(=O)CSc2nnc3c(n2)[nH]c2ccccc23)cc1 | 10.7% | x | x | x | x | x
O=C(CCCOc1ccc(Cl)cc1)N1CCCCCC1 | 71.3% | 2.0 | 11.1% | -4.6% | 7.6% | -32.9%
COc1ccccc1/C=C/C(=O)NC(=S)Nc1ccccn1 | -19.4% | 0.1 | -5.6% | x | u | -5.6%
CCn1nc(C)c(CCN(C)C(=O)Nc2cc(Cl)ccc2C)c1C | -8.9% | x | x | x | x | i
CCCC(=O)N/C(N)=N/c1nc2ccccc2o1 | u | 11.5 | 4.0% | -7.5% | u | -33.5%
COc1ccccc1NC(=S)N/N=C/c1ccc(O)cc1 | 3.16µM* | -0.6 | 0.1% | -5.5%[46.1 µM] | u | -28.1%
CN(C)c1ccc(CNC(=O)C2CCN(C(=O)c3ccc(-n4ccc5ccccc54)s3)CC2)cc1 | x | x | x | x | x | -8.1%
SMILES | BRCA1 expr act | IL-2 act | Mito fusion act | TCR activator | BCR signal inh | PTHR1 ag
COCCN(CCOC)Cc1cc(=O)oc2cc(OC)ccc12 | 6.5% | -0.2 | x | x | x | -16.7%
O=C(CNC(=O)c1ccc2ccccc2c1)NC1CCCCC1 | 18.3% | -0.7 | x | 13.4% | u | -4.8%
CCOC(=O)c1c(-c2cccs2)csc1NC(=O)CN1CCOCC1 | -58.9% | -0.8 | 4.2% | 9.1% | 0.1% | -8.1%[57.5 µM]
O=C(CC1CCCCC1)NCc1ccc(Cl)cc1 | 11.2µM* | -0.4 | -0.9% | 6.7% | u | -22.8%
O=C(NC(c1ccc(-c2ccccc2)cc1)c1cnccn1)C1CCN(Cc2cccc(C(F)(F)F)c2)CC1 (stereo not drawn) | -8.4% | -0.4 | x | x | x | -18.7%
CCN(C(=O)c1cccs1)c1nc(-c2ccc(OC)cc2)cs1 | 12.6µM* | -0.4 | -6.2% | -6.6% | u | -3.7%
Cc1cccnc1NC(=S)NC(=O)c1oc2ccccc2c1C | 2.82µM* | -0.5 | 0.8% | 2.0% | 1.5% | -29.6%
CCOc1ccc(-c2nc(C#N)c(NC3CC3)o2)cc1 | 10µM* | -2.1 | 1.3% | -1.6% | u | i
Cc1cc(C)c(NC(=O)c2sc3nc4c(cc3c2N)C(=O)CC(C)(C)C4)c(C)c1 | 4.2% | 0.2 | 12.6µM* | 1.2%[46.1 µM] | 1.9% | -41.9%
Cc1cccc(Nc2nc3c(s2)CCCC3)c1 | 10µM* | 1.4 | 3.0% | 1.3% | 2.5% | -32.7%
O=C(Nc1ccccc1)N1N=C(c2cccs2)CC1c1cccs1 (stereo not drawn) | -21.3% | -0.2 | 11.2µM* | 12.4%[46.1 µM] | -0.2% | -13.8%
CCOc1ccc2nc(N3CCCC(C(=O)NCC4CCCO4)C3)sc2c1 (stereo not drawn) | 10µM* | 0.9 | 5.1% | -5.8% | 1.3% | -5.7%
Cc1ccc(Nc2nc(N)nc(CSc3nc(C)cc(C)n3)n2)cc1 | -16.0% | 1.0 | -0.6% | 5.3% | x | i
CCC(=O)N/C(N)=N/c1nc(C)c2cc(OC)ccc2n1 | 1.7% | 0.1 | 6.6% | 0.1% | -4.8% | -4.1%[57.5 µM]
Cc1ccc(NC(=O)CCC(=O)NNC(=S)Nc2ccccc2)c(C)c1 | -10.5% | 0.4 | 0.7% | 4.3% | -6.3% | i
COCCn1c(COc2ccc(C)cc2)nc2ccccc21 | 11.2µM* | -0.3 | -7.1% | 4.3% | u | -2.8%[57.5 µM]
Fc1cccc(CNc2ncnc3ccc(-c4ccoc4)cc23)c1 | x | x | 3.6% | x | 24.6% | x
COc1cccc(C=Nc2ccccc2C(=O)Nc2nccs2)c1OC | u | 0.4 | 1.5% | 0.7% | 22.5% | i
CCc1ccccc1NC(=O)c1ccc(-c2csc(C)n2)cc1 | 3.55µM* | -3.3 | 1.1% | 4.9% | u | i
CN(C)C=NC(=O)c1cc2c(n(-c3ccccc3)c1=O)CC(C)(C)CC2=O | 5.1% | x | x | x | x | -16.0%
CCOC(=O)c1sc(-c2ccc(F)cc2)cc1N | 11.2µM* | -2.9 | -8.6% | x | u | -9.0%[57.5 µM]
Cc1ccc(-c2cc(C(=O)N/N=C/C=C/c3ccccc3)n[nH]2)s1 | -4.9% | 0.7 | 15.8µM* | -2.5%[46.1 µM] | -8.7% | i
Cc1ccc(N=Nc2c(O)[nH]c3ccc(F)cc23)cc1 | u | 268.9* | 15.9% | 10.2% | u | i
COc1ccc(C(=O)N2CCc3ccccc32)cc1 | 11.2µM* | -2.2 | 1.0% | -1.8%[46.1 µM] | -4.6% | i
COc1ccc(S(=O)(=O)N2CCCCC2c2cc(C(=O)NCc3cccnc3)no2)cc1 (stereo not drawn) | -13.9% | 0.9 | x | x | x | -6.0%
